Compound activity (PubChem)
The list is not random: actives were taken first. Their share in the collection is about 1.6%.
KCNQ2 block: rat KCNQ2 potassium channel inhibitors, primary screen, cell-based, CHO-K1, FluxOR thallium flux, B-score. Potassium voltage-gated channel subfamily KQT member 2 (Rattus norvegicus), O88943. 20 min; hits give low values. B-score at 10 µM. 310,000 compounds, 1.1% hits. AID 2156, 2009;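 active = fluorescence ratio B-score at most minus 3 library SDs, with starting brightness B-score within 2 library SDs, cut at about -5.5 in these data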
Target sequence (O88943 whole entry, looked up): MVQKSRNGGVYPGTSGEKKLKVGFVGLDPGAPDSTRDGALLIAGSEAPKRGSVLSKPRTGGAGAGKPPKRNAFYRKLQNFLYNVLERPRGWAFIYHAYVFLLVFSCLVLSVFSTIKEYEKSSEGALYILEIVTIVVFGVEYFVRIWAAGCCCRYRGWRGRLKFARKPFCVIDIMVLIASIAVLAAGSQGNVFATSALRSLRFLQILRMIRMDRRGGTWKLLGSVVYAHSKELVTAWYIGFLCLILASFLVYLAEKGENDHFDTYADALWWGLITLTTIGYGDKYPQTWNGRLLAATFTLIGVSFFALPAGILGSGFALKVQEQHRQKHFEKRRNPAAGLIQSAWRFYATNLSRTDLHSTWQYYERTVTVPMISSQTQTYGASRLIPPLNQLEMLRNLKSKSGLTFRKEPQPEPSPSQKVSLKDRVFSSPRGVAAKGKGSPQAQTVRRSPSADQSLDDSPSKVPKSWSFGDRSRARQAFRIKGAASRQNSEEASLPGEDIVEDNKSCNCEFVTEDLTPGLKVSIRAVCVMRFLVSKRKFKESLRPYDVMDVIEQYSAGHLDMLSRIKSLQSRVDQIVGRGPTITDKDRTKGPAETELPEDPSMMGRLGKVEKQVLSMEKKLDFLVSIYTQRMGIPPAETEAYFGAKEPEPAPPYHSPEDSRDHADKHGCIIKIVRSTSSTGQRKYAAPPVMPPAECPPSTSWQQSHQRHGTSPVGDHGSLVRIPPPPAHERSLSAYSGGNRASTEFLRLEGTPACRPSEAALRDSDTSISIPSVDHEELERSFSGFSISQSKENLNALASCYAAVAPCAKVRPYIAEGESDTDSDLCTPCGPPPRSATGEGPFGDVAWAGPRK
KCNQ2 pot: potentiators of rat KCNQ2 potassium channel. 310,000 compounds, 0.54% hits. Potassium voltage-gated channel subfamily KQT member 2 (Rattus norvegicus), O88943. B-score at 10 µM. CHO-K1 KCNQ2, FluxOR thallium flux fluorescence; hits give high values;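 active = fluorescence ratio B-score at least 3 SD of library B-scores, with initial fluorescence B-score within 3 of them, cut at about 5.3 in these data; same plate scores as AID 2156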;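 also: B-score of peak minus minimum over baseline fluorescence ratio after K+ and Tl+ stimulus; positive B-score means potentiation of KCNQ2 with more thallium influx and brighter signal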
Kir21 confirm: mouse Kir2.1 channel blockers, retest, confirmation, cell-based, FluxOR thallium flux, duplicate; Tl flux remaining, % of negative control (hits give low values), % at 10 µM; Kir2.1-expressing cells, FluxOR thallium flux fluorescence; hits give low values; shares compounds with KCNQ2 pot; AID 2032, 2009; 2,300 compounds, 41% hits;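 active = Primary-screen hit whose thallium flux fell at least 3 control SD below untreated wells in both duplicates, with normal baseline fluorescence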;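 also: 0% = blank wells without stimulus and 100% = stimulated no-compound controls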
HEK293 Tl flux: alters thallium flux in parental HEK293 cells, Kir2.1 counter-screen. shares compounds with KCNQ2 pot. FluxOR thallium flux fluorescence; 0% = unstimulated blank wells. 2,300 compounds, 19% hits. FluxOR signal as % of negative control (100 = no effect), % at 10 µM;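 active = dye signal at least 3 control SD above or below untreated wells in both duplicates, raw fluorescence within 3, either direction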;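 also: percent is based on the flux ratio of peak minus minimum fluorescence over baseline F0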
CHO-K1 Tl ctr: nonspecific thallium flux increase in parental CHO-K1, confirmation, counter-screen for KCNQ2 potentiator project, cell-based, FluxOR thallium flux, duplicate; shares compounds with KCNQ2 pot; parental CHO-K1 cells, FluxOR thallium flux fluorescence; zero = vehicle mean+3SD, 100% = vehicle-minus-blank window; activity increase over 3SD of controls, % at 10 µM; 1,200 compounds, 43% hits;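 active = signal rise of at least 3 SD above the untreated control mean, in both duplicate wells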;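 also: counter screen of KCNQ2 potentiator hits so any rise reflects channel-independent effects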
KCNQ1 sel pot: human KCNQ1 channel potentiation off-target, confirmation, selectivity assay for KCNQ2 potentiator project, cell-based, CHO, FluxOR thallium flux | shares compounds with KCNQ2 pot | 1,200 compounds, 28% hits | activation over 3SD threshold, % at 10 µM | CHO KCNQ1 stable, FluxOR thallium flux fluorescence; beyond 3SD, as % of vehicle-control signal;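 active = fluorescence ratio rise of at least 3 SD of vehicle wells above their mean, in both replicate wells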;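 also: 0% = vehicle mean plus 3 SD and 100% = vehicle minus unstimulated blank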
KCNQ2 pot conf: rat KCNQ2 channel potentiators, confirmation, cell-based, CHO, FluxOR thallium flux, duplicate. 1,200 compounds, 68% hits. potentiation, less the hit threshold, % at 10 µM. CHO-KCNQ2 cells, FluxOR thallium flux fluorescence. shares compounds with KCNQ2 pot. AID 2287, 2010;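 active = fluorescence ratio rising 3 SD or more over the vehicle control mean in both replicates, plus primary screen hit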;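 also: peak minus minimum thallium fluorescence divided by baseline after K/Tl stimulus; 0% = vehicle mean plus 3 SD and 100% = vehicle minus unstimulated blank difference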
Kir2-1 sel: mouse Kir2.1 channel activation off-target, confirmation, selectivity assay for KCNQ2 potentiator project, cell-based, HEK293, FluxOR thallium flux. shares compounds with KCNQ2 pot. HEK293 Kir2.1, FluxOR thallium flux fluorescence. activity over 3SD threshold, % at 10 µM. 1,200 compounds, 2% hits;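 active = fluorescence ratio rise of at least 3 SD above the vehicle-control mean, seen in both replicates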;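 also: 0% = vehicle mean plus 3 SD and 100% = vehicle minus no-stimulus blank window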
KCNQ2 W236L MoA: potentiators of retigabine-insensitive KCNQ2 W236L, mechanism study for KCNQ2 potentiator project, cell-based, rat KCNQ2 W236L, CHO, automated patch clamp; shares compounds with KCNQ2 pot; automated patch clamp current; current increase over 3SD of negative controls (%), hits give high values, % at 25 µM; 940 compounds, 10% hits; AID 2558, 2010;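 active = current increase at least 3 SD of the untreated controls above them in both duplicate recordings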
Active calls of the source: *; i = inactive; . = no result given.

SMILES	KCNQ2 block	KCNQ2 pot	Kir21 confirm	HEK293 Tl flux	others
COc1ccc(NC(=O)/C(Cl)=C(/Cl)S(=O)Cc2ccccc2)cn1 (configuration not stated)	i	12*	i	64%*	CHO-K1 Tl ctr=0.3*;KCNQ1 sel pot=-15;KCNQ2 pot conf=12*;Kir2-1 sel=-45;KCNQ2 W236L MoA=3.2%*
CC#CCN1c2ccccc2[C@]23C[C@@H](C(=O)OC)N(C(=O)OCC)C2=NC(C(=O)OC)=C(C(=O)OC)[C@H]13	i	0.31	.	.
Cc1c(C(=O)O)sc2nc(/C=C/c3cccc(F)c3)[nH]c(=O)c12	i	.	.	.
CN(C)c1ccc(C(=O)c2ccc(O)cc2O)cc1	i	0.06	i	i
C/C(=N\OCc1nc2ccccc2c(=O)n1/N=C/c1cc([N+](=O)[O-])ccc1O)c1ccccc1	i	2.1	.	.
Cc1cc(OCC(=O)NNC(=S)NC(=O)c2ccc(Br)o2)ccc1Cl	i	8.1*	i	i	CHO-K1 Tl ctr=90*;KCNQ1 sel pot=-3;KCNQ2 pot conf=-22;Kir2-1 sel=-40
Cc1cccc(NC(=O)CCCCCN2C(=O)[C@@H]3Cc4ccccc4CN3C2=O)c1	i	.	.	.
COc1ccc2ccccc2c1CN(C)Cc1ccccc1	i	1.7	.	.
CNCCCC1Sc2ccccc2Oc2ccccc21 (configuration not stated)	i	0.13	40%*	i
COc1ccc(CN(C)CC(O)COC(c2ccccc2)c2ccccc2)c(OC)c1OC (configuration not stated)	i	.	54%*	i
c1ccc(-c2ncc3c(ccc4ccccc43)n2)cc1	i	.	.	.
O=C(Nc1ccccc1C(=O)N1CCOCC1)c1ccc(F)cc1	i	0.42	.	.
COc1ccccc1Nc1nc(NCC2CCCO2)c2ccccc2n1 (configuration not stated)	i	.	28%*	i
CCOC(=O)CC1C(=O)NCCN1C(=O)c1cc2c(=O)n3cccc(C)c3nc2s1 (configuration not stated)	i	.	.	.
Cc1ccc(S(=O)(=O)NCCSc2nnnn2-c2ccccc2)cc1	i	0.37	68%*	i
COc1ccc(CCC(C)NCCc2ccc(Cl)cc2Cl)cc1 (configuration not stated)	i	.	16%*	i
c1ccc(-c2nccc3ccccc23)cc1	i	0.17	.	.
CC(NC(=O)C1CCN(S(=O)(=O)c2ccc(Br)s2)CC1)c1ccccc1 (configuration not stated)	i	6.8*	i	i	CHO-K1 Tl ctr=5.4*;KCNQ1 sel pot=-19;KCNQ2 pot conf=14*;Kir2-1 sel=-25;KCNQ2 W236L MoA=i
CC(C)c1ccc2oc(=O)cc(CN3CCCCC3)c2c1	i	.	.	.
N#Cc1nc(Cc2cccc3ccccc23)oc1N1CCOCC1	i	0.03	.	.
O=C(NNC1=C(C(=O)C(F)(F)F)CCC1)c1ccccc1Cl	i	19*	i	i	CHO-K1 Tl ctr=-8;KCNQ1 sel pot=-20;KCNQ2 pot conf=74*;Kir2-1 sel=-28;KCNQ2 W236L MoA=i
COc1cc(/C=C/C(=O)NCc2ccccn2)cc(OC)c1OC	i	0.13	.	.
COc1ccc(/C=C/c2cc(=O)c3cc(Cl)ccc3o2)cc1	i	.	i	i
Cc1cc(C)n(-c2ccc(C(=O)NCc3ccc4c(c3)OCO4)cc2)n1	i	0.49	.	.
O=C(NCC(c1ccco1)N1CCc2ccccc21)c1ccccc1 (configuration not stated)	i	.	.	.
SMILES	KCNQ2 block	KCNQ2 pot	Kir21 confirm	HEK293 Tl flux	others
Cc1ccc2nc(NC(=S)NC(=O)c3ccco3)sc2c1	i	12*	i	228%*
CCc1ccc(-c2cc(C(=O)NCc3ccccn3)c3ccccc3n2)cc1	i	.	.	.
COc1ccc(CN2CCN(C3CCC3)CC2CCO)c(F)c1 (configuration not stated)	i	13*	i	i	CHO-K1 Tl ctr=-13;KCNQ1 sel pot=-18;KCNQ2 pot conf=-8;Kir2-1 sel=-27
CCCN1CCC2(CC1)NC(C(=O)O)Cc1c2[nH]c2ccccc12 (configuration not stated)	i	.	.	.
COc1ccc(NC(=O)CSCC(=O)Nc2cc(Cl)ccc2N2CCCC2)cc1	i	7.1*	i	i	CHO-K1 Tl ctr=-7;KCNQ1 sel pot=66*;KCNQ2 pot conf=6.3*;Kir2-1 sel=-44;KCNQ2 W236L MoA=i
CCSc1nc2ccccc2c(=O)n1C1CCOC(C)(C)C1 (configuration not stated)	i	.	.	.
CCCn1c(NCc2cccc(OC)c2O)nc2ccccc21	i	.	.	.
Cc1cc(C)c(NC(=O)CS)c(Cl)c1	i	20*	i	i	CHO-K1 Tl ctr=-16;KCNQ1 sel pot=-2;KCNQ2 pot conf=95*;Kir2-1 sel=-40;KCNQ2 W236L MoA=i
CCOc1ccccc1NC(=O)Cn1c(=O)oc2cc(Cl)ccc21	i	0.07	.	.
COc1cccc(-c2nn(-c3ccccc3)cc2C(=O)O)c1	i	0.55	.	.
CC(=O)c1ccc(NC(=O)Cn2cnc(S(=O)(=O)N3CCOCC3)c2)cc1	i	1.2	.	.
COc1ccc2c(c1)C(C)CC(C)(C)N2C(=O)Nc1ccccc1 (configuration not stated)	i	.	.	.
C/C(=N\Nc1ccc([N+](=O)[O-])cc1[N+](=O)[O-])c1cccnc1	i	1	.	.
O=[N+]([O-])c1ccc(-c2c[nH]c(=S)[nH]2)cc1	i	1.1	.	.
CC(C)(C)n1nnnc1C(c1ccncc1)N1CCCCCC1 (configuration not stated)	i	.	.	.
COc1ccc(Cl)cc1C(=O)Nc1cccc2ncccc12	i	0.75	.	.
CCOc1cc(CNn2cnnc2)cc(Br)c1OCC(=O)NC(C)(C)C	i	0.87	.	.
Cc1ccc2nc(CCCc3nc4ccc(C)cc4[nH]3)[nH]c2c1	i	.	70%*	i
CCOC(=O)C1=C(CS(=O)(=O)c2ccc(F)cc2)NC(=O)NC1c1cc(OC)c(O)c(OC)c1 (configuration not stated)	i	1.1	.	.
Cc1ccc(OC(=O)c2ccc(Cl)c([N+](=O)[O-])c2)cn1	i	0.09	.	.
COc1ccc(N(C)S(=O)(=O)c2cccc(C(=O)Nc3cc(OC)ccc3OC)c2)cc1	i	.	.	.
COc1ccc(N(CC(=O)NCCc2ccccc2)C(=O)CCC(=O)Nc2nccs2)cc1	i	0.29	.	.
COC(=O)CNC(c1ccccc1)c1cc(C)ccc1NS(=O)(=O)c1ccc(C)cc1 (configuration not stated)	i	.	.	.
COc1ccc(-c2cc(C(=O)N(C)Cc3cccc(OC)c3OC)c3ccccc3n2)cc1OC	i	.	.	.
